High-throughput results as filed in PubChem.
Many of the other results were omitted from the sample, so hits are more common in it than they were.
Pf Dd2 inh – inhibitors of Plasmodium falciparum Dd2 growth; P. falciparum Dd2 growth, SYBR Green, 72 h; 4.3% of 120,000 active; Potency, µM (titrated, usually from 28.9 µM), for inactives: at the top dose activity, negative = inhibition, usual class: inhibitors; AID 1347417; active = well fitted inhibition curve with a large enough effect;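 also: plate controls were DMSO vehicle for no effect and reference drug for full effect; nearly all actives have a fitted effect of over 65% in size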
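Readout: SYBR Green fluorescence, 485 nm excitation, 535 nm emission, after ~16 h lysis at 37C. Before that, Dd2-infected red cells (2.5% hematocrit) grew 72 h with compound, 29 uM top final concentration.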
* marks the source's active call; other numbers are inactive results; i = inactive; [ ] = another dose, or the depositor's remark. Potency is read from the fitted curve at half-maximal effect.

SMILES	Pf Dd2 inh
CC(C)N(C)Cc1nnnn1CC(=O)N1CCC(CCn2cccn2)CC1	0.5%
Cc1ccc(CN2CCc3oc(C)c(C(=O)NCCN4CCCCC4)c3C2)cc1	1.41µM*
Cc1noc([C@@H]2CN(Cc3ccncc3)C[C@H]2CO)n1	14.2%
COc1cccc(N2C(=O)NC(=NC3CCCC3)C23CCN(Cc2cccn2C)C3)c1 (stereo not given)	10µM*
CCCNC(=O)Cc1csc2nc(C)c(-c3cc(C)n(-c4cccc(C)c4C)n3)c(=O)n12	i
CCCC(=O)N1C[C@@H](CO)[C@H](c2nc(-c3ccncc3)no2)C1	3.6%
COc1ccc(-c2nc3c(c(=O)[nH]2)CCN(C(=O)c2ccccc2)C3)cc1	i
CCOC(=O)c1cc(-c2ccccc2)n(CCCC(=O)Nc2ccc(C)cc2Cl)c1C	i
CCc1ccc(C2C(C(=O)Nc3ccccc3OC)=C(C)Nc3nc(SCc4ccccc4)nn32)cc1 (stereo not given)	-9.0%
COCc1ccc(CN[C@H]2C[C@@H](Cc3cc(CCO)on3)C2(C)C)o1	-14.4%[44.1 µM]
CC1=C[C@@H](CNC(=O)NC2CCCCC2)[C@H](C(C)C)C[C@H]1Cc1nc2ccc(C)cc2[nH]1	-18.5%[44.1 µM]
COc1cccc(CNCc2cccn2-c2nnc(N3CCN(c4ccccc4)CC3)s2)c1	10µM*
CCCCNC(=O)C1c2ccccc2C(=O)N(CCOC)C12CCCCC2 (stereo not given)	-13.3%
O=C(NC[C@H]1OC[C@@H](NC2CCC2)[C@@H]1O)c1ccccc1	-25.9%[44.1 µM]
COc1cccc(-c2cc(-c3ccccc3)nc3c(C)noc23)c1	14.1µM*
CCCC(=O)NCCc1nc2ccccc2n1Cc1c(F)cccc1Cl	-21.2%
COCCN(CCOC)CC[C@@H]1CC[C@H](O)[C@@H](C(=O)NC2CCCCC2)O1	-12.4%[44.1 µM]
CCN(CC)C(=O)c1sc(NC(=O)C(C)Sc2nc(-c3ccccc3)cc(C(F)(F)F)n2)c(C(=O)OC)c1C (stereo not given)	0.355µM*
CCOc1ccc(NC(=O)C2CCN(c3nnc(C)c4c(C)n(-c5ccccc5)nc34)CC2)cc1	3.6%
Cc1cc(C[C@@H]2COC[C@@H]2NC(=O)CCCn2cncn2)on1	16.3%
COc1ccc(Cn2c3c(c(=O)n2Cc2ccccc2)CCN(Cc2cccc(O)c2)C3)cc1	i
COc1cc(=O)n2c(c1C(=O)Nc1cccc(SC)c1)CCCC2	8.9%
Cc1ccccc1C(=O)NC1CCN(c2cc(-c3ccc(Cl)cc3)[nH]n2)C1 (stereo not given)	i
Cc1ccc(S(=O)(=O)N2CCC(CCC(=O)O)CC2)cc1	-7.3%
CC(C)C(=O)NCCc1noc(Cc2ccccc2)n1	88.3%
SMILES	Pf Dd2 inh
COCCC1(C(=O)O)CCN(c2ccnc3c(C(F)(F)F)cccc23)CC1	-12.6%
O=C(Nc1ccccc1)C1=NO[C@@H]2CN(Cc3ccc4[nH]ccc4c3)C[C@H]12	-1.9%[44.1 µM]
O=C(c1ccc2c(c1)N(Cc1cccc(Cl)c1)C(=O)c1ccccc1S2(=O)=O)N1CCCCC1	-11.2%
CCCn1ccc2sc(C)c(C(=O)NC3CCCC3)c2c1=O	i
COc1cccc(-c2ccccc2NC(=O)C2CCN(Cc3ccccc3F)CC2)c1	-19.5%
CN(Cc1ccccc1)C1(C(=O)NC2CCC(O)CC2)Cc2ccccc2C1 (stereo not given)	-22.6%
Cc1nc(CN2CCOC3(CCN(Cc4ccccc4Cl)CC3)C2=O)cs1	i
CCOc1ccccc1C(=O)NCc1nnc2cc(-c3nc(CC)no3)ccn12	i
CCOc1ccccc1C(=O)N1CCc2[nH]nc(C(=O)NCCCc3ccccc3)c2C1	-15.7%
O=c1c2nc(-c3ccc(O)c(F)c3)ccc2ncn1-c1ccccc1	12.6µM*
COCCNC(=O)CCc1c(C)nn(-c2ccc(F)cc2)c1Oc1ccc(F)cc1F	i
CCc1nc2ccc(C(=O)N3CCN(c4ccccc4F)CC3)cc2nc1CC	2.82µM*
Cc1ccc(CNC(=O)C2CCCCC(=O)N2)o1 (stereo not given)	i
COc1cc2c(cc1OC)C(CNC(=O)c1ccco1)N(C(=O)Nc1cccc(F)c1)CC2 (stereo not given)	i
Cc1ccc(C)c(NC(=O)N2CCCC(c3noc(COc4ccccc4F)n3)C2)c1 (stereo not given)	i
O=C([C@@H]1CNC[C@H](C(=O)N2CCN(c3nccs3)CC2)C1)N1CCCC1	-8.2%
O=C(NCc1ccc(F)cc1)c1csc(N2CCN(c3ccccc3F)CC2)n1	i
COc1ccc(CN2C(=O)C3(CCOCC3)CC2c2nnnn2C(C)(C)C)cc1 (stereo not given)	37.1%
Cc1ccc(-n2ncc(C(=O)NCCN3CCC(Cc4ccccc4)CC3)c2C2CCN(C(=O)OC(C)(C)C)CC2)cc1	3.16µM*
COc1ccc(C2(C(=O)N3CCCC(CN4CCCC4)CC3)CC2)cc1 (stereo not given)	3.16µM*
CC(c1n[nH]c(=O)n1CCC(=O)O)n1cccn1 (stereo not given)	18.1%
Cc1cc(S(=O)(=O)N2CCCC(CCC(=O)N3CCOCC3)C2)n(C)n1 (stereo not given)	0.1%
O=C(c1[nH]nc2c1COc1ccccc1-2)N1CC(c2noc(COc3ccc(F)cc3)n2)C1	i
